# Laboratory results as given in PubChem BioAssay (NCI).
# About 83,000 compounds went through this panel and 20% of them were active in at least one assay; those are over-represented in the sample as a whole.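 Percent growth is the endpoint: 0 to 100 indicates growth inhibition (40 means 60% inhibition), 0 means no net growth, and negative values indicate cell death.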 Values without a mark were called inactive. Activity calls are given as the source filed them. Rule for the calls: active = growth percent below 10; inactive = the rest.
# Columns and labels:
# Test in all cases: NCI-60 one-dose screen, 48 h (100 = growth as untreated, 0 = no growth, -100 = all killed)
# NCI-H23 lung = conditions: 10 µM unless noted
# NCI-H226 lung = conditions: 10 µM unless noted
# NCI-H322M lung = conditions: 10 µM unless noted
# HOP-62 NSCLC = conditions: 10 µM unless noted
# NCI-H460 lung = conditions: 10 µM unless noted
# 786-0 renal = conditions: 10 µM unless noted
# MDA-MB-231 breast = conditions: 10 µM unless noted
# SF-268 CNS = conditions: 10 µM unless noted
# SF-539 CNS = conditions: 10 µM unless noted
# M14 melanoma = conditions: 10 µM unless noted
# HCT-15 colon = conditions: 10 µM
# U251 CNS = conditions: 10 µM unless noted
# UO-31 renal = conditions: 10 µM unless noted
# OVCAR-3 ovarian = conditions: 10 µM unless noted
# MDA-MB-435 melanoma = conditions: 10 µM unless noted
# SW-620 colon = conditions: 10 µM unless noted
# MCF7 breast = conditions: 10 µM unless noted
# HCT-116 colon = conditions: 10 µM unless noted
# KM12 colon = conditions: 10 µM unless noted
# SK-OV-3 ovarian = conditions: 10 µM unless noted
SMILES,growth (NCI-H23 lung),growth (NCI-H226 lung),growth (NCI-H322M lung),growth (HOP-62 NSCLC),growth (NCI-H460 lung),growth (786-0 renal) [%],growth (MDA-MB-231 breast),growth (SF-268 CNS),growth (SF-539 CNS),growth (M14 melanoma),growth (HCT-15 colon) [%],growth (U251 CNS),growth (UO-31 renal),growth (OVCAR-3 ovarian),growth (MDA-MB-435 melanoma),growth (SW-620 colon) [%],growth (MCF7 breast),growth (HCT-116 colon),growth (KM12 colon),growth (SK-OV-3 ovarian)
O=C1NC(=S)NC(=O)C1=Cc1ccccc1,86.2%,98.3%,119%,101%,104%,123,104%,110%,103%,108%,99.5,103%,87.7%,121%,124%,96,93.2%,107%,109%,–
C[C@]12CCC(=O)CC1CC[C@@H]1C2CC[C@@]2(C)C1CC[C@@H]2OC(=O)CC[Se][Se]CCC(=O)O[C@H]1CCC2[C@@H]3CCC4CC(=O)CC[C@]4(C)C3CC[C@@]21C (some centres not stated),102%,93%,84.1%,82.4%,95.9%,107,94.3%,94.1%,103%,78.7%,97.4,81.3%,90.5%,109%,88.5%,122,80.8%,95.5%,103%,160%
CC1(C)N=C(N)N=C(N)N1c1cccc(C(=O)Nc2cccc(S(=O)(=O)F)c2)c1,107%,99%,100%,105%,97.3%,99.5,113%,112%,–,102%,–,99.8%,78.5%,112%,98.4%,93.5,95.5%,101%,102%,117%
CC1=C(SCCC(=O)OCC(=O)NCCC[Te]c2ccccc2)C(=O)c2ccccc2C1=O,-33.6% (active),-4.17% (active),-13.3% (active),-49.1% (active),-43.1% (active),23.2,-34.5% (active),-13.1% (active),-60.3% (active),-52.4% (active),10.4,-5.81% (active),-0.644% (active),-25.6% (active),4.67% (active),22.1,3.85% (active),-12.9% (active),2.96% (active),-36.8% (active)
COc1ccc(/C=C\c2cc(OC)c(OC)c(OC)c2)cc1N/C=C\C(=O)c1c[nH]c2ccccc12,26.6%,-0.606% (active),40.6%,39.3%,6.44% (active),20.9,18.4%,15.1%,-43.4% (active),11.3%,12.5,15.5%,26.4%,-9.54% (active),-7.95% (active),24.7,14.7%,2.62% (active),3.99% (active),12.9%
CN1CC2CCC(C1)C2=O,106%,103%,88.4%,84.4%,104%,97.1,124%,106%,105%,98.2%,106,101%,62.7%,106%,97.7%,104,102%,95.4%,115%,91.8%
CC(C)C1c2ccc(O)cc2Oc2nc(N)c(C#N)c(N)c21 (configuration not stated),105%,93.6%,93.8%,92.9%,107%,96.1,89.9%,112%,93.5%,129%,107,95.8%,89.2%,124%,103%,115,124%,103%,103%,116%
ClCCN(CCCl)c1nc(Cl)c(C2CC(c3ccccc3)=NN2c2ccccc2)s1 (configuration not stated),86.8%,83.3%,86.9%,79.5%,89.1%,91.7,88.1%,88.9%,102%,92.4%,101,86.1%,72.4%,99.9%,103%,86,91.6%,78.3%,98.3%,82.9%
